The whole screen tested about 190,000 compounds, of which about 4,100 (2.2%) were called active. For the sample, actives were picked, then their nearest neighbours and some compounds at random. Unmarked numbers belong to inactive results.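 Rule for the calls: active = thallium flux slope and its plate-corrected score both differing from the plate sample mean at a set confidence after two filtering rounds, in either direction; inactive = the rest.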
These compounds were tested against Solute carrier family 12 member 5 (Homo sapiens) (UniProt Q9H2X9) (assay: KCC2 cotransporter modulators, thallium flux, primary screen, cell-based, HEK293 KCC2, FluoZin-2 fluorescence, MLSMR (AID 1456;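 note: slope of fluorescence scaled to starting intensity during 10 to 20 s after thallium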)). Details: KCC2 cells, thallium flux FluoZin-2 fluorescence; at 10 µM.
Sequence of Solute carrier family 12 member 5 (Homo sapiens) (Q9H2X9 whole entry, looked up): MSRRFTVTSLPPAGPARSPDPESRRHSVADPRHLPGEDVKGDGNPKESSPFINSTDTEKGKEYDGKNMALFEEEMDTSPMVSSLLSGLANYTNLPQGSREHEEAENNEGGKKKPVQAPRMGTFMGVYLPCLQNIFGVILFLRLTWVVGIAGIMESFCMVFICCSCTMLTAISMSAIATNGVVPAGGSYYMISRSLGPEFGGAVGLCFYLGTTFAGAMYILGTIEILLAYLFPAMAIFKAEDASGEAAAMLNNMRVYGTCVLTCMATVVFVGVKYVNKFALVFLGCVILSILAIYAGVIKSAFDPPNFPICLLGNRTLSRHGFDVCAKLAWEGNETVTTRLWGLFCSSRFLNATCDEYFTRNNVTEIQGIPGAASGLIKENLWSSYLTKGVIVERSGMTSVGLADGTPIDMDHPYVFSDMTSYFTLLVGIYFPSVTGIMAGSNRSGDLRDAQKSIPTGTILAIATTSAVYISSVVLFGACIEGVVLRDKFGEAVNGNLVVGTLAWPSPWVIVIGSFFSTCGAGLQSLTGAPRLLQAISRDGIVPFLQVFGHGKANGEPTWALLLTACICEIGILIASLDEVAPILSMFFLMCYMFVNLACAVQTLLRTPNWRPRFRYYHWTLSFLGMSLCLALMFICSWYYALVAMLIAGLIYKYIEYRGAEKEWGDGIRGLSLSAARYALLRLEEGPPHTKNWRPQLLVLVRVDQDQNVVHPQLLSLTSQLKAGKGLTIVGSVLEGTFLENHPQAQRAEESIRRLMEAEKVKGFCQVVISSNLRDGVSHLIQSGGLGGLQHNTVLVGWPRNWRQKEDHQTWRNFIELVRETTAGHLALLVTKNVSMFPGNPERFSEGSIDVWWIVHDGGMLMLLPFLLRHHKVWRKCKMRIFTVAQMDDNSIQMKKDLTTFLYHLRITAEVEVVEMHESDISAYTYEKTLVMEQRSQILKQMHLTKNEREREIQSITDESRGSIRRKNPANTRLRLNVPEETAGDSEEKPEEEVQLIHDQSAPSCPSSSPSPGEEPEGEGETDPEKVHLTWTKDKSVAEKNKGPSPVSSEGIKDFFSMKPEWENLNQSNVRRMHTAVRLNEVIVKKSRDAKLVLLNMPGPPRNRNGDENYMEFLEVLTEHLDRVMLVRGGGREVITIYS

Structure (SMILES) | B-score of Tl+ flux slope (higher = more flux/activation; lower = inhibition)
Cn1cc(CCC(=O)NCc2ccc3c(c2)OCO3)c2ccccc21 | -1.1
Cc1ccccc1NC(=S)NNC(=O)c1cccc(Br)c1 | 11.3 (active)
CCOC(=O)c1cnc(COc2ccccc2Cl)[nH]c1=O | 1.26
COc1ccc(-c2nn(C)c(=O)c3ccccc23)cc1CNC(=O)C1CCCCC1 | -0.0309
COc1ccc(-c2nc(CS(=O)CC(=O)N3CCc4ccccc4C3)c(C)o2)cc1 (stereo unspecified) | -6.3 (active)
OC(c1ccccc1)C(CN1CCOCC1)c1ccccc1 (stereo unspecified) | 0.0146
O=C(CCCN1C(=O)/C(=C\c2ccccc2)SC1=S)Nc1ccccc1O | 0.281
CCOC(=O)c1ccccc1N1C(=O)C2Sc3[nH]c(=O)sc3C(/C=C/c3ccccc3)C2C1=O (stereo unspecified) | -6.82 (active)
CN(c1ccccc1)c1ccc(/C=c2\s/c(=C(/C#N)C(=O)C(C)(C)C)n(Cc3ccco3)c2=O)cc1 | 0.174
COC(=O)CNC(=O)c1ccccc1[N+](=O)[O-] | 0.532
Cc1cc(NC(=O)OC(C)C)ccc1-c1ccc(NC(=O)OC(C)C)cc1C | -0.761
Cc1c(NC(=O)CN2C(=O)C(=O)N(Cc3ccccc3)C2=O)c(=O)n(-c2ccccc2)n1C | 0.0462
CCn1c(SCc2ccccc2)nc2c(c1=O)SCC2 | -2.99 (active)
S=C1Nc2cc(Cl)ccc2Sc2ccccc21 | 8.4 (active)
CC(C)Oc1ccc(Cc2n[nH]c(=S)n2Cc2ccccc2)cc1Cl | 0.809
O=C(CSc1nnnn1-c1ccc(O)cc1)c1ccc(F)cc1 | -0.119
Cc1cccc(C(=O)NC(=S)N2CCN(c3ccc([N+](=O)[O-])cc3)CC2)c1 | 1.26
OCCCNc1nccc(-c2cc(Nc3cccc(Cl)c3)ncn2)n1 | -0.723
COC(=O)C1=C(C(=O)OC)C(c2cc([N+](=O)[O-])ccc2O)c2sc(=O)[nH]c2S1 (stereo unspecified) | -0.169
COc1ccc(S(=O)(=O)N(CC(=O)N/N=C/c2ccccc2C(=O)O)c2ccccc2OC)cc1 | 0.515
S=C(NN=C1CCN(Cc2ccccc2)CC1)NC1CCCCC1 | -3.5 (active)
Cc1occc1C(=O)NNC(=S)NCC(C)C | -0.168
O=C(NCc1cccnc1)Nc1ccccc1F | 0.189
CCOC(=O)Cc1cc(=O)[nH]c(/N=C(\N)Nc2ccc(OC)cc2)n1 | -0.288

Structure (SMILES) | B-score of Tl+ flux slope (higher = more flux/activation; lower = inhibition)
C/C(=N/NC(=S)Nc1ccccc1)c1ccc2c(c1)OCO2 | 17.1 (active)
O=C(c1cn(-c2ccccc2)nc1-c1cc2ccccc2oc1=O)N1CCOCC1 | -0.172
S=C(NCCc1ccccc1)N1CCn2cccc2C1c1ccncc1 (stereo unspecified) | -2.41
S=c1[nH]nc(-c2cccs2)n1/N=C/c1cccs1 | 8.64
O=C(CCSc1ccccc1)N1CCN(c2ccccc2F)CC1 | -1.46
CCCCN(C)Cc1c(C)[nH]c2ccc(Cl)cc2c1=O | -0.235
CC(=O)Nc1nc2ccccc2n1Cc1ccc(C)cc1 | 0.76
CC1CCCCN1S(=O)(=O)c1ccc(C(=O)Nc2nnc(-c3cccs3)o2)cc1 (stereo unspecified) | 6.64 (active)
CC1CCN(c2c(NCc3ccc(C(=O)NCc4ccccc4)cc3)c(=O)c2=O)CC1 | -1.1
COc1ccc(C2CC(c3ccc(Cl)cc3Cl)Nc3nc(N)nn32)cc1OC (stereo unspecified) | 1.07
COc1ccc(CNC(=O)CCC(=O)Nc2nnc(C(C)C)s2)cc1 | 0.0451
CC(=O)c1c(C)[nH]c(=S)c(C#N)c1-c1ccc(F)cc1 | 0.0246
NC(=O)c1c(Nc2nc3c(F)cccc3s2)sc2c1CCCC2 | -0.0899
S=C(NCCc1ccccc1)Nc1ccccc1 | -0.293
CCCCOc1ccc(CON(C(C)=O)C(C)=O)cc1Cl | 0.181
O=S(=O)(c1ccccc1)N1CN(Cc2ccc(F)cc2)c2nc3ccccc3nc21 | -1.17
COC(=O)c1sccc1NC(=O)COc1ccc(Cl)cc1 | 0.143
COc1ccccc1N1CCN(C(=O)CSc2nnc(-c3ccoc3C)o2)CC1 | -1.44
Cc1cccc(NC(=S)Nc2ccc(Br)cc2)c1 | 0.311
Cc1c(C)c(C)c2[nH]c(=S)[nH]c2c1C | 0.63
O=C(NCc1cccs1)C1CCN(S(=O)(=O)c2ccc(Cl)cc2)CC1 | -0.17
CC(C)Cc1nnc(NC(=O)CCC(=O)Nc2ccc3cn[nH]c3c2)s1 | 0.683
CCOC(=O)C1=NN(c2ccc(Cl)cc2)/C(=C/C2=NCCc3cc(OC)c(OC)cc32)S1 | 1.05
C/C(CC(C)C)=N\Oc1nc(C)cc(C)n1 | -1.12

Structure (SMILES) | B-score of Tl+ flux slope (higher = more flux/activation; lower = inhibition)
Oc1c(Cl)cc(Cl)c(Cl)c1Cc1c(O)c(Cl)cc(Cl)c1Cl | 19.9 (active)
COc1ccc(OCC(=O)N2CCN(C(=O)COc3ccccc3)CC2)cc1 | -0.137
C=CCn1c(SCc2csc(C)n2)nc2scc(-c3ccc(C)o3)c2c1=O | 0.11
CC(C)c1nc(SCC(=O)NC(=O)NC(C)(C)C)n[nH]1 | -0.671
Cc1nn(C)c(C(=O)NNC(=S)NC2CCCCC2)c1Cl | -0.0757
CC(CC(=O)Nc1cc(C(F)(F)F)ccc1Cl)c1ccccc1 (stereo unspecified) | -1.96
CC(C)c1ccc2c(c1)c(SC(C)(C)C)c(CC(C)(C)C(=O)O)n2Cc1ccc(Cl)cc1 | 6.52 (active)
Cc1sc2ncnc(Sc3nc4ccccc4s3)c2c1C | 2.96 (active)
C/C(=N/NC(=O)c1ccc(Br)o1)c1ccc(C)o1 | 2.02
Cc1ccc(Cc2nc(-c3cccc(C)c3)no2)cc1 | -0.589
O=C(CN1CCN(Cc2ccccc2)CC1)NC(c1ccccc1)c1ccccc1 | -2.1
O=C(CCc1ccccc1)NCc1cccnc1 | 0.123
COC(=O)c1sccc1NC(=O)CC1C(=O)NCCN1C(=O)Nc1ccc(F)cc1F (stereo unspecified) | -0.52
CCCCCC(=O)Nc1ccc(C(=O)N/N=C/c2ccc([N+](=O)[O-])cc2)cc1 | -0.55
O=C(Nc1ccncc1)c1ccccc1[N+](=O)[O-] | 1.37
CCOC(=O)c1c(C)[nH]c(C)c1C(=O)CSc1nc(N)cc(N)n1 | 6.26 (active)
S=C(Cc1ccc(Cl)cc1)N1CCOCC1 | 0.203
Cc1cc(C(=O)CSc2nc(N)cc(=O)[nH]2)c(C)n1Cc1ccco1 | -0.287
CN(C)c1ccc(C=C2C(=O)OC3(CCCC3)OC2=O)cc1 | -0.977
Clc1ccc(C[n+]2cc(-c3ccccc3)n3c2CCC3)cc1 | 0.476
O=C1Cc2ccccc2Sc2ccc(Cl)cc21 | 0.587
Clc1cccc(CN2COc3c(cc(Cl)c4cccnc34)C2)c1 | 4.19 (active)
CSc1sc(C(=O)NC(=O)NCc2cccnc2)c(C)c1-c1ccon1 | -1.42
Cc1c(NC(=O)CSc2nnnn2-c2ccc(C(=O)O)cc2)c(=O)n(-c2ccccc2)n1C | 1.95

Structure (SMILES) | B-score of Tl+ flux slope (higher = more flux/activation; lower = inhibition)
Cc1cc(C)cc(N(CC(=O)NCCSCc2ccco2)S(C)(=O)=O)c1 | -0.0202
O=C(Nc1nc2c(F)cc(F)cc2s1)C1COc2ccccc2O1 (stereo unspecified) | 67.4 (active)
CC(=O)c1sc(NC(=O)c2cccc3ccccc23)nc1C | 3.04
CC(=O)/C(=N\Nc1ccc(Cl)cc1Cl)Sc1cccc2cccnc12 | 20.6 (active)
CCOC(=O)CSc1nc(C)c(Oc2ccc(Cl)cc2Cl)c(=O)[nH]1 | -0.98
O=C(COC(=O)c1ccc(Oc2ccccc2)cc1)Nc1nnc(-c2ccccc2)o1 | 42.1 (active)
CC(=O)N1CCC(N(C(=O)Nc2ccc(Cl)cc2)C(C)C)CC1 | 0.402
COc1ccc(CCN2C(=O)N(c3ccc(OC)cc3)C(=O)C2CC(=O)Nc2ccc(OC)cc2)cc1 (stereo unspecified) | 0.0027
COc1ccc(CCN2C(=O)CC(N3CCC(C(N)=O)CC3)C2=O)cc1OC (stereo unspecified) | 0.129
Cc1nnc(SCC(=O)N2CCc3ccccc3C2)s1 | 0.173
COc1ccc(N=Nc2ccc(O)c(P(=O)(c3ccccc3)c3ccccc3)c2)cc1 | -0.282
COC(=O)CSc1ncnc2c1cnn2-c1ccc(C)cc1C | 0.528
COc1ccc(OC)c(S(=O)(=O)Nc2ccccc2F)c1 | 1.79
Cn1nc(C(F)(F)F)cc1C(=O)O | 1.56
O=C(CCn1nnc2ccccc2c1=O)N[C@@H](Cc1c[nH]c2ccccc12)C(=O)O | 0.807
COc1cccc(Nc2nnc(SCC(=O)N3CC(=O)Nc4ccccc43)s2)c1 | -0.459
O=C(CCCn1c(SCC(=O)c2ccccc2)nc2ccccc2c1=O)NCC1CCCO1 (stereo unspecified) | -0.113
C/C(=N\Nc1cccc(C(=O)O)c1)c1ccc2c(c1)Nc1ccccc1S2 | -3.29
O=C(Nc1ccccc1)/C(=C/c1ccc([N+](=O)[O-])cc1)NC(=O)c1ccccc1 | 0.951
CN(C)S(=O)(=O)c1cccc(NC(=S)N/N=C/C(=O)c2ccccc2)c1 | 6.68 (active)
Oc1ccc(-c2nnc(Nc3ccccc3)c3ccccc23)cc1 | -3.93
COc1ccc(-n2c(C)nc3c(cnn3-c3ccccc3)c2=O)cc1 | -0.335
S=c1[nH]nc(CSCc2ccc(Cl)cc2Cl)n1-c1ccccc1 | 38.3 (active)
Cc1ccc(C(=O)NNC2=Nc3cc([N+](=O)[O-])ccc3OC2)cc1 | 0.865

Reference: PubChem BioAssay AID1456 (Vanderbilt High Throughput Screening Facility, 2008)
